Hits are enriched below; roughly 11% of the tested compounds scored in any of these assays.
NPR1 antag: Natriuretic polypeptide receptor (hNpr1) antagonism - Primary qHTS | Atrial natriuretic peptide receptor 1 (Homo sapiens), P16066 | HEK293 hNpr1 GloSensor cGMP, ANP-stimulated luminescence | Potency, µM (titrated, usually from 46.3 µM), without a hit: top-dose activity change, negative = inhibition, hits mostly inhibitors | actives 1.6% (n = 76,000) | AID 1347048, 2019; calls by dose curve; note: nearly all actives have a fitted effect of over 60% in size
Target sequence (P16066 whole entry, looked up): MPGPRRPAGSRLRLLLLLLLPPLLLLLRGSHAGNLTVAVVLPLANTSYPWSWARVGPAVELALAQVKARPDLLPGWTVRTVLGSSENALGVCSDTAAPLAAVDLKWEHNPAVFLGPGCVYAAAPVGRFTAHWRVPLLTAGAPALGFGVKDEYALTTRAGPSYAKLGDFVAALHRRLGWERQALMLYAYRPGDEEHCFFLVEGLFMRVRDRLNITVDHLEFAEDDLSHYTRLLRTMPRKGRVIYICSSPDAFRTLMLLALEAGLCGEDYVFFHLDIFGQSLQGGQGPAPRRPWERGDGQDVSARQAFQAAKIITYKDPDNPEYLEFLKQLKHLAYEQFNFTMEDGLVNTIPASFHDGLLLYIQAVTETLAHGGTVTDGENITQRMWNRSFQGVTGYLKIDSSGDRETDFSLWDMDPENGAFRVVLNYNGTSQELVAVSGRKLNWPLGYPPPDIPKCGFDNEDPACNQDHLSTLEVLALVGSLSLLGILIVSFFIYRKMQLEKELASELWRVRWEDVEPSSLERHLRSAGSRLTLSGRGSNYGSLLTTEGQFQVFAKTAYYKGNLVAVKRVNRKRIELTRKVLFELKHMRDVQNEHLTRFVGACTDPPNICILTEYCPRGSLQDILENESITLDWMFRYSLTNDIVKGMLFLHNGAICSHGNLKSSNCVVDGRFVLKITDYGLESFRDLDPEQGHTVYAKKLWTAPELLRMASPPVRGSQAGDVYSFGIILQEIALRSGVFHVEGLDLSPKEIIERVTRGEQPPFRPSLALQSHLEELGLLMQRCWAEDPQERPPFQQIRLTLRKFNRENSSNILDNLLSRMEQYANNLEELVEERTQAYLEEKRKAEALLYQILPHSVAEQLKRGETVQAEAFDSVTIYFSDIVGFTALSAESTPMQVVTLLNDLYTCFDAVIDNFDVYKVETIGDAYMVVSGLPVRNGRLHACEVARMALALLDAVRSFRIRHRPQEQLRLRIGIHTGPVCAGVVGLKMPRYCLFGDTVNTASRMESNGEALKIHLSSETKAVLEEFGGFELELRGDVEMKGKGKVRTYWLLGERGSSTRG
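HEK293 cells stably expressing human Npr1 and cGMP GloSensor pGS-40F, loaded 2 h with 2% GloSensor reagent, given compound 30 min at room temperature. Luminescence read before and 20 min after 0.1 nM hNppA.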
Luciferase inh: Firefly luciferase inhibition profiling of diverse chemical library using quantitative high-throughput screening. purified P. pyralis luciferase, luminescence, biochemical. Potency, µM (top dose mostly 115 µM), usual class: inhibitors. actives 2.5% (n = 76,000); note: nearly all actives have a fitted effect of over 65% in size
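Purified P. pyralis luciferase (10nM final) in 50mM Tris acetate pH 7.5, 10mM Mg acetate, 0.01% Tween-20, 0.05% BSA with 10uM D-luciferin and 10uM ATP. Compounds titrated qHTS. Luminescence imaged on CCD.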
3T3 cytotox: Cytotoxic Profiling in NIH 3T3 Cell Line of Diverse Libraries Using Quantitative High-Throughput Screening; NIH 3T3 viability, CellTiter-Glo ATP luminescence, 48-72 h; Potency, µM (doses to about 96.7 µM), without a hit: at the top dose activity change, negative = cytotoxicity, hits mostly inhibitors; actives 4.3% (n = 94,000); note: nearly all actives have a fitted effect of over 55% in size
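Viability of NIH 3T3 cells after 48 or 72 hr compound treatment at 37 °C was assessed by CellTiter-Glo, with luminescence imaged following a 10 min room-temperature step.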
HEK293 tox: Cytotoxic Profiling in HEK 293 Cell Line of Diverse Libraries Using Quantitative High-Throughput Screening | HEK 293 viability, ATP luminescence (CellTiter-Glo), 48-72 h | Potency, µM (top dose mostly 115 µM), for inactives: at the highest dose activity change, negative = cytotoxicity, actives largely listed as inhibitors | actives 6.6% (n = 94,000) | AID 1345083, 2018; note: nearly all actives have a fitted effect of over 60% in size
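Pintool-delivered compounds were incubated with HEK 293 cells (250 cells/well) at 37 degree Celsius for 48 or 72 hr. ATP-dependent luminescence (CellTiter-Glo) then reported remaining viable cells.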
Numbers without * were called inactive; i = inactive; u = inconclusive; x = no result shown; ! = not confirmed by another sample; [ ] = another dose, or the depositor's remark. Unless noted, calls come from the whole dose curve; as a rule, active = well fitted curve in the direction sought with a large enough effect; inconclusive = small, poorly fitted or top-dose-only effect, or another doubt; inactive = no such curve, though single readings can be large; an effect the other way counts as inactive or inconclusive. % is set by controls: 0 for no effect and ±100 for the full control effect; potency is the fitted concentration of half-maximal effect.

SMILES	NPR1 antag	Luciferase inh	3T3 cytotox	HEK293 tox
O=c1c2nc(Nc3cccc(F)c3)ccc2ncn1-c1cccnc1	u	i	u	u
COc1ccc(-c2cnc(Nc3ccc(CN4CCN(C)CC4)cc3)c3c2CCO3)cn1	-15%[70.6 µM]	u	28µM*	u
COc1ccc2nc(C[C@@H]3C[C@@H](C(C)C)[C@H](CNC(=O)Nc4ccc(F)cc4)C=C3C)[nH]c2c1	-30%	i	40µM*	28µM*
COc1ccc(CC(=O)N2CC(N3C(=O)c4c(c(C)nn4-c4ccccc4)C3C)C2)cc1 (stereo not drawn)	x	x	u	40µM*
COCC(=O)N[C@H]1CO[C@H]2[C@@H]1OC[C@@H]2Nc1nccc(-c2cccc(F)c2)n1	3%[70.6 µM]	i	u	100µM*
Cc1c(O)cccc1C(=O)N1CCCN(Cc2ccc(F)cc2)C(C(C)C)C1 (stereo not drawn)	-3%	i	u	45µM*
CCC(C)NC(=O)c1cc(-c2cccc(F)c2)nc2c1cnn2C (stereo not drawn)	x	x	u	89µM*
COc1ccc(-c2ncc3c(n2)OCCN(C)C3=O)cc1OC	2%[70.6 µM]	40µM*	u	i
O=C(NCc1ccccc1Cl)c1ccc2nnc(-c3ccoc3)n2c1	x	x	u	112µM*
CN(C)c1ccc(CN2Cc3[nH]cnc3C[C@H]2c2nc(-c3ccccc3)no2)cc1	-4%[70.6 µM]	40µM*	u	u
CCN(C)C(=O)CCc1c(C)nn(-c2ccccc2)c1Oc1ccc(F)cc1F	-12%	i	u	u
O=C1COc2ccc(-c3cccc(O)c3)nc2CN1Cc1ccc(C(F)(F)F)cc1	-18%[70.6 µM]	i	u	u
O=C(O)COc1ccc(-c2nccc3c2C(=O)N(Cc2ccccc2)CC(COc2ccc(Cl)cc2)O3)cc1 (stereo not drawn)	0%	50µM*	u	0%
O=C(Nc1cccc(-c2ccco2)c1)C1CCN(C(=O)NCc2ccco2)CC1	-2%	i	u	u
CC(=O)Nc1ccc(C(=O)NC[C@@H]2C=C(C)[C@H](CC(=O)NCCN3CCOCC3)C[C@H]2C(C)C)cc1	6%	45µM*	2%	-10%
Cn1cnc(CN2CCNc3cc(Nc4ccccc4)ncc3C2)c1	10%[70.6 µM]	i	u	u
CC(=O)NC1(C)CCN(Cc2ccccc2-c2ccc3ccccc3c2)C1 (stereo not drawn)	-17%[70.6 µM]	i	79µM*	u
Cc1ccc(-c2cc(C(=O)NCc3cccc(Cl)c3)c3cnn(C)c3n2)c(C)c1	x	x	u	32µM*
COc1cccc(-c2ccc(CN3CCCC(N[S+](=O)([O-])c4c(C)noc4C)C3)cc2)c1 (stereo not drawn)	x	x	45µM*	u
Cc1ccccc1-c1cc(O)c2c(c1)CN(Cc1nccn1C)CCO2	-8%	i	-29%	u
Cc1noc(C)c1-c1cc(-c2cccc3cc[nH]c23)cn2cncc12	u	i	28µM*	u
O=C(NCc1cc(F)ccc1F)C1CCN(C(=O)c2ncn3c2COC(c2ccc(F)cc2)C3)CC1 (stereo not drawn)	0%	45µM*	0%	0%
FC(F)(F)c1ccc2nc([C@H]3CCN(Cc4ccccn4)C3)[nH]c2c1	0%[70.6 µM]	u	u	45µM*
CSc1ccc(-c2cccc(C(=O)NCCN[S+](=O)([O-])c3ccc(C)cc3)c2)cc1	x	x	u	40µM*
COc1ccccc1C(=O)N1CCC(N2C(=O)c3c(c(C)nn3-c3ccccc3)C2C2CC2)C1 (stereo not drawn)	x	x	u	40µM*
SMILES	NPR1 antag	Luciferase inh	3T3 cytotox	HEK293 tox
Cc1ccc(-c2cccc(CN3CCCC(NC(=O)c4ccc(Cl)nc4)C3)c2)cc1Cl (stereo not drawn)	x	x	-23%	-4%
CN(Cc1ccccc1)Cc1nnc(C(=O)N2CCC[C@@H]2c2cccc(F)c2)n1-c1ccccc1	-10%	i	u	u
CC(C)Cn1c(=O)c(C(=O)N2CCN(C(=O)NC3CCCC3)CC2)nc2cccnc21	x	x	-25%	i
COc1ccc(Cn2ccn3nc4c(c3c2=O)CCCC4)cc1F	2%	i	u	40µM*
CCC(C)NC(=O)c1ccc(-c2nnc3ccc(NC(=O)C4CC4)cn23)cc1 (stereo not drawn)	0%	i	u	u
COc1ccc(C(=O)N2CCC(c3nn(-c4ccccn4)c(=O)[nH]3)CC2)cc1	x	x	2%	i
COCCN1C(=O)[C@@H]2C[C@@H](CN2Cc2ccc(C(F)(F)F)cc2)Oc2ccccc21	-2%[70.6 µM]	i	u	79µM*
Cc1ccc(C(=O)N(C)C2CCCc3ccccc32)cc1 (stereo not drawn)	-7%[70.6 µM]	35µM*	u	79µM*
CN(C)[C@@H]1CN(Cc2cc(F)c(F)c(F)c2)CC[C@@H]1CNC(=O)C1CC1	7%	i	-16%	-4%
C[C@@H](c1ccccc1)N1C(=O)[C@@H]2CN(C(=O)c3cccnc3)CCN2C1=O	3%[70.6 µM]	i	2%[174 µM]	-5%[172 µM]
CN(Cc1ccccc1)Cc1cccn1C	0%[70.6 µM]	i	-11%[174 µM]	0%[230 µM]
Cc1ccc(NC(=O)N2CCc3c(c4ccccc4n3C)C2)cc1C	-20%	u	u	45µM*
O=C(Cc1cccc(C(F)(F)F)c1)N1CCCc2ncc(C(=O)N3CCCC[C@@H]3Cc3ccccc3)cc21	-4%	i	u	79µM*
CCOc1ccccc1-c1noc(-c2nc(C)no2)n1	6%	i	-10%	-17%
COc1ccccc1CN1CCC2(CC1)COCCN2C(=O)OCc1ccccc1	-15%[70.6 µM]	i	u	u
O=C(Cc1ccccn1)NC1CCN(c2nc3ncccc3o2)CC1	4%	i	-5%	-2%
COc1ccc(C(=O)N2CCCC(C(=O)N3CCC(c4nc5ccncc5[nH]4)C3)C2)cc1 (stereo not drawn)	x	x	-15%	-9%
COc1ccc(-c2nc(C3CC3)nc3c2CN(C(=O)c2ccccc2)CC3)cc1	x	x	u	-12%
Cc1cc(C)n(CC(=O)N2CCC3(CC2)CC(CN2CCOCC2)N(C)C3)n1 (stereo not drawn)	x	x	-15%	-16%
O=C(NCCC1CCN(C(=O)Nc2cc(F)cc(F)c2)CC1)c1ccccc1	-4%	28µM*	-26%	u
COCCNC(=O)C(C)[C@@H]1CC[C@@]2(C)CC[C@H](NC(=O)c3cccc(F)c3)[C@@H](C)[C@@H]2[C@H]1O (stereo partly drawn)	2%	i	-18%	-16%
O=C(OCc1ccccc1)N1CCOCC12CCN(Cc1ccc(O)cc1)CC2	-10%[70.6 µM]	i	79µM*	u
O=C(NCC1CC1)c1nc2c(o1)CCN(CCCc1ccccc1)CC2	3%[70.6 µM]	u	-20%[138 µM]	u
COc1ccc2[nH]c3c(c2c1)CCNC31CCN(C(=O)c2ccc(OC)nc2OC)CC1	3%	i	-28%	11µM*
CCn1ncc(CN(C)C(=O)c2c(C)oc3c2CN(Cc2ccc(OC)cc2)CC3)c1C	-3%	i	u	u
